Most compounds without a hit are left out; they make up all but 4.5% or so of the library.
PrP UTR inh – inhibition of PrP 5' UTR reporter expression. cell-based PrP 5' UTR mRNA reporter, plate reader. inhibition, % (concentration not given with the values). hit rate 0.35% among 340,000. AID 488862, 2010; in the data active = inhibition above about 52%; also: 0 = median of the neutral control wells
BJeLR viability – MLPCN primary cell-based screen for lethality selective to Ras in HRASV12 cells; BJeLR (HRASV12) viability, CellTiter-Glo ATP luminescence, 48 h; inhibition, % (test concentration not listed); hit rate 0.17% among 300,000; AID 1554, 2009; in the data active = inhibition above about 50%
Mtb FBA inh – Mtb FBA enzyme inhibitors, primary screen, biochemical, fluorescence, strain H37Rv. Fructose-bisphosphate aldolase (Mycobacterium tuberculosis (strain ATCC 25618 / H37Rv)), …. inhibition, % at 1 µM. hit rate 2.3% among 360,000. AID 588726, 2011. purified M. tuberculosis FBA, fluorescence read-out; in the data active = inhibition above about 27%;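 also: 0% = vehicle and 100% = reference inhibitor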
Target sequence (P9WQA3 whole entry, looked up): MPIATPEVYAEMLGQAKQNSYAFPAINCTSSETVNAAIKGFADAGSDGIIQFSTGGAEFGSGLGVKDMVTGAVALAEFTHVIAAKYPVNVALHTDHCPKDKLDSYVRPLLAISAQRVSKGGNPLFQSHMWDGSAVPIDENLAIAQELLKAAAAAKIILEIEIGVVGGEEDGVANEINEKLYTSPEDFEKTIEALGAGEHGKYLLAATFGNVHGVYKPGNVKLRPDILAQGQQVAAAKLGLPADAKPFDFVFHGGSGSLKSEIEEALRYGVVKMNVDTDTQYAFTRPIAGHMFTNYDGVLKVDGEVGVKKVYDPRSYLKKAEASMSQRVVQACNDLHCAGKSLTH
GDH-TPI inh – GDH-TPI coupling enzyme inhibitors, primary screen, artefact control for M. tuberculosis FBA inhibitor project, biochemical, absorbance, full deck. GDH-TPI coupled enzyme counterscreen, NADH absorbance. inhibition, % at 4.8 µM. hit rate 1.2% among 360,000; in the data active = inhibition above about 30%;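 also: 0% = DMSO wells and 100% = wells lacking the enzyme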
PfHsp40 rescue – rescue of yeast from PfHsp40 toxicity, primary screen, S. cerevisiae, ATP luminescence; S. cerevisiae expressing PfHsp40, growth rescue; growth rescue, % at 12.5 µM; hit rate 0.68% among 340,000; in the data active = growth rescue above about 28%, passing the limit was not always enough;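 also: yeast W303a lacking pdr1 and pdr3 grown in galactose medium; growth measured after three days at 30 °C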
PrPC TRFRET – inhibitors of human cell surface prion protein PrPC, primary screen, cell-based, TR-FRET | AID 720596, 2013 | TR-FRET read-out | hit rate 0.43% among 370,000 | inhibition, % at 13.8 µM; in the data active = inhibition above about 24%; also: 0% = median of the test wells and 100% = reference compound wells
Numbers without * were called inactive.

`COc1ccc(S[C@]2(C(=O)NCc3ccccc3)CC(=O)N[C@@H]2c2ccc(OC)cc2)cc1` gave PrPC TRFRET 6.2.
Screening Cc1cc(C)c(OCC(=O)Nc2cccc(NC(=O)c3ccco3)c2)c(Br)c1 returned PrP UTR inh -19.2, BJeLR viability 12.3, Mtb FBA inh -1.2, GDH-TPI inh 6.4, PfHsp40 rescue 121.7* and PrPC TRFRET 9.7.
O=C(O)c1ccc(/C=C2\SC(=S)N(Nc3ccccc3)C2=O)cc1 was read as PrP UTR inh 2.1, BJeLR viability 0.2, Mtb FBA inh -0.6, GDH-TPI inh 33.8*, PfHsp40 rescue -1.9 and PrPC TRFRET 6.1.
For O=C(Nc1nc2ccccc2n1CCN1CCOCC1)c1ccc(Cn2cc([N+](=O)[O-])cn2)o1 the results were PrP UTR inh -4.3, BJeLR viability 2.7, Mtb FBA inh 2.5, GDH-TPI inh 47.8*, PfHsp40 rescue 0.4 and PrPC TRFRET 5.0.
C(C#CCCCCCCCCC[n+]1ccccc1)#CCCCCCCCCC[n+]1ccccc1 was read as PrP UTR inh -13.1, BJeLR viability 51.7*, Mtb FBA inh -3.2, GDH-TPI inh 1.4, PfHsp40 rescue inconclusive and PrPC TRFRET 16.6.
For Cc1cc(C)n2cc(CSc3ccc(Br)cc3)nc2n1 the results were PrP UTR inh -19.9, BJeLR viability -9.2, Mtb FBA inh 8.0, GDH-TPI inh 1.2, PfHsp40 rescue -0.9 and PrPC TRFRET 10.3.
Screening O=Cc1ccc(O)c2ncccc12 returned PrP UTR inh 11.7, BJeLR viability 64.3*, Mtb FBA inh 2.3, GDH-TPI inh 8.9 and PfHsp40 rescue 627.6*.
`Cc1c(C(=O)Nc2nnc(C3CC3)s2)oc2c(Cl)cccc12` gave PrP UTR inh 3.5, BJeLR viability 11.3, Mtb FBA inh 2.1, GDH-TPI inh 37.1*, PfHsp40 rescue -0.1 and PrPC TRFRET -1.4.
For CCOC(=O)[C@]12CCCCC/C=C\1N(Cc1ccc(OC)cc1)C(=O)[C@H]2CC(=O)NCCC(C)C the results were PrPC TRFRET 9.6.
O=C(NC1CCCCN(Cc2cccc(Cl)c2)C1=O)c1cccc(C(F)(F)F)c1 (stereo not given) was read as PrPC TRFRET 2.8.
For CCNC(=S)NNC(=O)CSc1nc2ccccc2c(=O)n1-c1ccc(Cl)cc1 the results were PrPC TRFRET 16.4.
COc1ccc2ccc(OC)c(/C=N/NC(=O)c3cc4ccccc4o3)c2c1 was read as Mtb FBA inh 4.0, GDH-TPI inh 31.6* and PrPC TRFRET 13.8.
COC(=O)c1ccccc1Nc1ccccc1 was read as PrP UTR inh -6.1, BJeLR viability -2.8, Mtb FBA inh -2.2, GDH-TPI inh 10.8, PfHsp40 rescue -0.6 and PrPC TRFRET -1.1.
`O=C(N/N=C/c1cn(Cc2ccccc2)c2ccccc12)c1cc(O)cc(O)c1` gave PrP UTR inh 0.3, BJeLR viability -0.4, Mtb FBA inh 3.8, GDH-TPI inh 21.6, PfHsp40 rescue -1.1 and PrPC TRFRET -3.9.
For COc1cc(/C=C/C(=O)NC(=O)c2ccccc2O)ccc1O the results were PrP UTR inh -52.0, BJeLR viability 5.2, Mtb FBA inh -3.9, GDH-TPI inh 40.1*, PfHsp40 rescue 1.6 and PrPC TRFRET -19.1.
Screening CCOC(=O)c1sc(=S)[nH]c1C returned PrP UTR inh -32.5, Mtb FBA inh -2.6, GDH-TPI inh 30.7*, PfHsp40 rescue 1.3 and PrPC TRFRET 21.9.
Screening COc1ccc(NC(=O)c2cccc(S(=O)(=O)N3CCN(C)CC3)c2)c(OC)c1 returned PrP UTR inh -12.2, BJeLR viability -0.5, Mtb FBA inh 1.5, GDH-TPI inh 14.8, PfHsp40 rescue -1.3 and PrPC TRFRET -5.7.
`Cn1c(C(=O)NCCCN2CCOCC2)cc2c(=O)n(C)c3ccccc3c21` gave PrP UTR inh 9.5, BJeLR viability 1.4, Mtb FBA inh 13.3, GDH-TPI inh -1.0, PfHsp40 rescue -0.7 and PrPC TRFRET 0.8.
CC1(c2nnnn2-c2ccc3ccccc3c2)CSCC(=O)N1C1CC1 (stereo not given) was read as PrPC TRFRET 4.3.
Screening COc1cc2c(cc1OC)-c1cc3ccc(OC)c(OC)c3c[n+]1CC2 returned PrP UTR inh -5.8, Mtb FBA inh -1.2, GDH-TPI inh 59.4*, PfHsp40 rescue -0.7 and PrPC TRFRET -45.9.
CC1(C)CC(=O)C2=C(C1)N(CCN1CCOCC1)C1=C(C(=O)CC(C)(C)C1)C2c1ccc(Cl)c([N+](=O)[O-])c1 was read as PrP UTR inh -35.3, BJeLR viability 4.6, Mtb FBA inh 2.6, GDH-TPI inh 2.5, PfHsp40 rescue -0.2 and PrPC TRFRET 0.4.
For Cc1c(C(=O)O)sc2nc(-c3cccs3)cc(C(F)(F)F)c12 the results were PrP UTR inh -21.8, BJeLR viability -6.8, Mtb FBA inh 32.0*, GDH-TPI inh 20.7, PfHsp40 rescue 0.0 and PrPC TRFRET 5.8.

Source: PubChem
